Experimental data from PubChem BioAssay (NCATS).
Inconclusive results are not listed. Calls of active or inactive are those of the source. Unless noted, calls follow the shape of the dose curve; as a rule, active = well fitted curve in either direction with a large enough effect (not every such curve was filed as active); inconclusive = small, poorly fitted or top-dose-only effect, or another doubt; inactive = flat fitted curve, though single readings scatter.

Assays:
[1] = AP1 Signaling Pathway (AID 357); conditions: ME-180 AP-1-bla reporter, EGF-induced, beta-lactamase ratio, 5 h; at 17.2 µM (top of the series) unless noted; also: % is scaled to controls: 0 for no effect and ±100 for the full control effect
How it was run: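 AP-1-bla ME-180 cells with beta-lactamase reporter under AP-1 response element, stimulated with EC50 EGF; compounds titrated, 5 hours at 37 degrees Celsius. CCF4 read at 460/530 nm ratio; positive and negative modulators judged by AC50.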

[2] = NFAT Signaling Pathway (AID 444); conditions: Jurkat NFAT-bla M1, carbachol, beta-lactamase ratio, 5 h; at 17.2 µM (top of the series) unless noted;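 also: carbachol stimulus at about its EC50 of 1 µM final; % is scaled to controls: 0 for no effect and ±100 for the full control effect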
How it was run: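 Jurkat cells with NFAT-driven β-lactamase reporter and co-expressed M1 receptor, stimulated with carbachol (final 1 uM, ~EC50), compound titration, 5 h at 37 °C. CCF4 loaded 1 h at RT; 460/530 nm ratio gave %activity and AC50.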

[3] = Stat Signaling Pathway (AID 446); conditions: ME-180 SIE beta-lactamase reporter, IL-6 stimulated, 5 h; at 17.2 µM (top of the series) unless noted;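 also: ME-180 cervical cancer cells given 40 pM IL-6 alongside compound; SIE-controlled beta-lactamase reporter measured as 460/530 nm FRET emission ratio; % is scaled to controls: 0 for no effect and ±100 for the full control effect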
How it was run: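 Screening format detects activators and inhibitors alike: ME-180 SIE-bla cells stimulated at 40 pM IL-6 for 5 hrs with compound, then dual-emission beta-lactamase read at 405 nm excitation.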

[4] = biological target: Glucocorticoid receptor (Homo sapiens) (UniProt P04150); experiment: GR-GFP Redistribution (AID 450;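 active = compounds whose dose series gives a full or clear partial fitted curve of increased nuclear translocation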; also: potency is read from the fitted curve at half-maximal effect)
[5] = biological target: Glucocorticoid receptor (Homo sapiens) (UniProt P04150); experiment: GR-EFC Redistribution (AID 451; calls by dose curve; also: potency is read from the fitted curve at half-maximal effect); conditions: CHO-K1 GR-EFC translocation, beta-gal luminescence, 2 h
How it was run: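 CHO-K1 cells expressing nuclear EA and GR-ED fragments of b-gal; compounds titrated up to 46 uM final, 2 h at 37 C. GR nuclear translocation read as complemented b-gal luminescence after 1 h RT detection.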

[6] = biological target: Mitogen-activated protein kinase 10 (Mus musculus) (UniProt Q61831); experiment: JNK3 AlphaScreen Assay (AID 530);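 also: kinase came from lysate of stimulated human HepG2 cells; signal reports phosphorylation of biotinylated GST-cJun 1-79 at Ser73 with 10 µM ATP; % is scaled to controls: 0 for no effect and ±100 for the full control effect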
How it was run: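 Pre-activated (IL-1β/TNFα) JNK3 in HepG2 lysates phosphorylates biotin-GST-cJun(1-79), 10 uM ATP; anti-phospho-cJun(Ser73) AlphaScreen read at room temperature, pH 7.6 Tris buffer. Compounds pre-incubated 15 min as titrations.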

[7] = biological target: 3',5'-cyclic-AMP phosphodiesterase 4B (Homo sapiens) (UniProt Q07343); experiment: qHTS Assay for Inhibitors of PDE-IV (AID 607; active = well fitted activation curve with a large enough effect in the main read-out, with a control signal flat, not every such curve was filed as active; also: % of control where 0% means no effect)
How it was run: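 The readout is membrane depolarisation from a cAMP-sensing CNG channel, detected with a potential dye at ex 535/em 590. Cells were HEK293-derived (endogenous PDE-IV) at 1000 cells/well, titrated up to 22.9 uM final.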

[8] = biological target: Guanine nucleotide-binding protein G(i) subunit alpha-1 (Homo sapiens) (UniProt P63096); experiment: qHTS Assay for Inhibitors of RGS12 GoLoco Motif Activity (Green Fluorophore) (AID 879; active = well fitted curve in the direction sought with a large enough effect; an effect the other way counts as inactive or inconclusive;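 also: 0% = labeled peptide with Gαi1 and full inhibition = labeled peptide alone without protein; negative values mean loss of peptide binding seen as reduced polarization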)
How it was run: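 Fluorescence polarization assay: 50 nM Gαi1 with 10 nM FITC-labeled RGS12 GoLoco peptide in 10 mM Tris pH 7.5, 150 mM NaCl, 0.1 mM GDP, 0.05% NP40, 10 min at room temperature with compound.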

[9] = qHTS Assay for Identification of Small Molecule Agonists for Thrombopoietin (TPO) Signaling Pathway (AID 917; active = well fitted curve in the direction sought with a large enough effect; an effect the other way counts as inactive or inconclusive; also: % is scaled to controls: 0 for no effect and ±100 for the full control effect)
How it was run: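 Murine Ba/F3 cells expressing human TPO receptor and GPIIb-promoter luciferase, IL-3-starved overnight, given compound plus TPO at 26 pM (EC50). After 24 h at 37 C, 5% CO2, luminescence read.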

[10] = biological target: Pyruvate kinase (Leishmania mexicana) (UniProt Q27686); experiment: qHTS Validation Assay for Inhibitors of Leishmania Mexicana Pyruvate Kinase (AID 945; active = well fitted curve in the direction sought with a large enough effect; an effect the other way counts as inactive or inconclusive;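 also: 0% = DMSO only neutral control wells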)
How it was run: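 Read-out: luminescence from PKLight stop/detection reagent, data normalized to DMSO. Reaction: 0.2 nM E451W LmPYK, 0.5 mM PEP, 0.1 mM ADP, pH 7.2, 1 h room temperature.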

[11] = biological target: Pyruvate kinase PKM (Homo sapiens) (UniProt P14618); experiment: qHTS Assay for Activators of Human Muscle Pyruvate Kinase (AID 954; active = well fitted curve in the direction sought with a large enough effect, not every such curve was filed as active;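 also: 0% = uninhibited enzyme and -100% = no enzyme or full thiadiazolimine inhibition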)
How it was run: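 Reaction: 0.1 nM purified PKM2 with 0.5 mM phosphoenolpyruvate and 0.1 mM ADP, room temperature, 1 h. Readout: luciferase-based ATP luminescence after stop reagent. Activators judged against a 0.3 nM enzyme column.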

[12] = biological target: Alpha-galactosidase A (Homo sapiens) (UniProt P06280); experiment: Counterscreen for Glucocerebrosidase Inhibitors: qHTS Assay for Human alpha-Galactosidase at pH 4.5 (AID 992; active = well fitted curve in the direction sought with a large enough effect; an effect the other way counts as inactive or inconclusive; also: 0% is about no effect)
How it was run: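 Concentration-response curves (0.7 nM to 77 uM final) were modeled with the Hill equation to give AC50. Reactions: 2 nM enzyme, 80 uM fluorogenic alpha-galactoside, pH 4.5 citric acid buffer, 20 min, room temperature.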

[13] = biological target: alpha-glucosidase (Oryza sativa, rice) (UniProt Q653V4); experiment: Counterscreen for Glucocerebrosidase Inhibitors: qHTS Assay for Rice alpha-Glucosidase at pH 5.0 (AID 997; active = well fitted curve in the direction sought with a large enough effect; an effect the other way counts as inactive or inconclusive;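 also: 0% = full activity with enzyme and -100% = basal without enzyme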)
How it was run: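 Rice alpha-glucosidase (4 nM final) with 400 uM 4-methylumbelliferyl-alpha-D-glucopyranoside in citrate buffer pH 5.0, 20 min at room temperature, stopped at pH 10; fluorescence 365/440 nm, compounds 0.7 nM–77 uM, AC50 from Hill fits.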

[14] = biological target: Cytochrome P450 3A4 (Homo sapiens) (UniProt P08684); experiment: qHTS Assay for Activators of Cytochrome P450 3A4 (AID 885; active = well fitted curve in the direction sought with a large enough effect; an effect the other way counts as inactive or inconclusive; also: nearly all actives have a fitted effect of over 65% in size)
How it was run: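 Steps: enzyme/substrate mix dispensed; compound added, 10 min RT; NADPH regeneration solution added, 60 min RT; luciferin detection buffer stops reaction; 20 min later luminescence measured.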

[15] = biological target: Muscarinic acetylcholine receptor M1 (Rattus norvegicus) (UniProt P08482); experiment: qHTS Assay for Antagonists of Acetylcholine Muscarinic M1 Receptor: Kinetic Measurement of Intracellular Calcium Response (AID 943; active = well fitted curve in the direction sought with a large enough effect; an effect the other way counts as inactive or inconclusive;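 also: Fluo-4 calcium signal as peak divided by basal fluorescence over 4 min; nearly all actives have a fitted effect of over 75% in size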)
How it was run: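 Rat M1-CHO cells, 2000/well, overnight → Fluo-4 no-wash dye with probenecid, 1 h 37C → compound 10 min, room temp → basal read 6 s → carbachol EC80 (100 nM) → 4 min kinetic read; peak/basal.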

[16] = biological target: Muscarinic acetylcholine receptor M1 (Rattus norvegicus) (UniProt P08482); experiment: qHTS Assay for Antagonists of Acetylcholine Muscarinic M1 Receptor: Measurement of IP-One Response (AID 944; active = well fitted curve in the direction sought with a large enough effect; an effect the other way counts as inactive or inconclusive; also: nearly all actives have a fitted effect of over 75% in size)
How it was run: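 M1-CHO (rat), 2000 cells/well, overnight recovery; cpd 10 min; carbachol EC80 (200 nM), 30 min, HEPES buffer + 50 mM LiCl pH 7.4; IP-One HTRF, Ex 337, Em 620/665 nm.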

Chain of 3',5'-cyclic-AMP phosphodiesterase 4B (Homo sapiens) (Q07343 whole entry, looked up): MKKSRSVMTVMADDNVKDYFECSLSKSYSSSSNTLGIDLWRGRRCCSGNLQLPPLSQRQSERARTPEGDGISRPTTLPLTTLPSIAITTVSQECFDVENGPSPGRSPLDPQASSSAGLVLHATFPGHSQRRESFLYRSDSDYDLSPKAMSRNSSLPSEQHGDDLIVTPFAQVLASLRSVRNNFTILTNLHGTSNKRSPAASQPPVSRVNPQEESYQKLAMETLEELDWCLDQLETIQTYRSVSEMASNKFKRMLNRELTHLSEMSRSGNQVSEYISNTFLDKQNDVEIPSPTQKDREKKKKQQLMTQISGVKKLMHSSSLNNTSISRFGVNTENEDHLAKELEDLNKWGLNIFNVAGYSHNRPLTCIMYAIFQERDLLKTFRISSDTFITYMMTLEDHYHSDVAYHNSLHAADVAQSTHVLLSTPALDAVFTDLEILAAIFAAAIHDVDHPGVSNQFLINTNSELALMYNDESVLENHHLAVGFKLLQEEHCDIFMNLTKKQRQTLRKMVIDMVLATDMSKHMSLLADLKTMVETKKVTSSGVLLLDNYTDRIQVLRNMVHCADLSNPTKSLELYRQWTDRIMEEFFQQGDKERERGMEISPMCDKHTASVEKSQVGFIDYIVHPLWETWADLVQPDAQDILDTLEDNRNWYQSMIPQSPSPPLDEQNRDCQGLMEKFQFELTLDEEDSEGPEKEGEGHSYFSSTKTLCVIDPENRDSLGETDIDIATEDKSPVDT
Chain of Alpha-galactosidase A (Homo sapiens) (P06280 whole entry, looked up): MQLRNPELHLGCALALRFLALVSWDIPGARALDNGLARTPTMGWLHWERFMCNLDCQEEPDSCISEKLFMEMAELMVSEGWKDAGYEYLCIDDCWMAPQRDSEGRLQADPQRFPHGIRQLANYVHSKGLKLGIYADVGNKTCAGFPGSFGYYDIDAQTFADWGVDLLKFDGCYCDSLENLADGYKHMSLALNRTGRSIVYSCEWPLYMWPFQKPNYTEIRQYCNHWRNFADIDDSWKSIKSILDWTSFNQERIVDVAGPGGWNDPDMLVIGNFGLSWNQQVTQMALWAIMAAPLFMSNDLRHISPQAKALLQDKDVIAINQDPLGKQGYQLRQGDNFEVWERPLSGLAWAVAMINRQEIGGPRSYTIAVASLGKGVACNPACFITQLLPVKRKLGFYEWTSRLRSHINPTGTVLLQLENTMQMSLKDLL
Chain of Pyruvate kinase PKM (Homo sapiens) (P14618 whole entry, looked up): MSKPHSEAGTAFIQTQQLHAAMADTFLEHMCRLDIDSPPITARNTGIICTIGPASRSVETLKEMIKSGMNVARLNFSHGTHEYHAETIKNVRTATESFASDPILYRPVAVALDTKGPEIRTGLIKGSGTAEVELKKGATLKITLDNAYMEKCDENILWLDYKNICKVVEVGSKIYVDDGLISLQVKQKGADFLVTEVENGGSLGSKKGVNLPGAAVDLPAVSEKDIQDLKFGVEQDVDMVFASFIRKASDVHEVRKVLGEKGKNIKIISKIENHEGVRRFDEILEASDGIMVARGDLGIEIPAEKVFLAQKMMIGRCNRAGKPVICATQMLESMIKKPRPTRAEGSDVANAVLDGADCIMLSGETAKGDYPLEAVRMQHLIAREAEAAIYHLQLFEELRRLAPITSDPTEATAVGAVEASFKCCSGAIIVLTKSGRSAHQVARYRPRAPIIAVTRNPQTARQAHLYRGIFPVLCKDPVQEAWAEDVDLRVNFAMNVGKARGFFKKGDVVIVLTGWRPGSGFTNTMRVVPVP
Chain of Glucocorticoid receptor (Homo sapiens) (P04150 whole entry, looked up, the tested form may be a part): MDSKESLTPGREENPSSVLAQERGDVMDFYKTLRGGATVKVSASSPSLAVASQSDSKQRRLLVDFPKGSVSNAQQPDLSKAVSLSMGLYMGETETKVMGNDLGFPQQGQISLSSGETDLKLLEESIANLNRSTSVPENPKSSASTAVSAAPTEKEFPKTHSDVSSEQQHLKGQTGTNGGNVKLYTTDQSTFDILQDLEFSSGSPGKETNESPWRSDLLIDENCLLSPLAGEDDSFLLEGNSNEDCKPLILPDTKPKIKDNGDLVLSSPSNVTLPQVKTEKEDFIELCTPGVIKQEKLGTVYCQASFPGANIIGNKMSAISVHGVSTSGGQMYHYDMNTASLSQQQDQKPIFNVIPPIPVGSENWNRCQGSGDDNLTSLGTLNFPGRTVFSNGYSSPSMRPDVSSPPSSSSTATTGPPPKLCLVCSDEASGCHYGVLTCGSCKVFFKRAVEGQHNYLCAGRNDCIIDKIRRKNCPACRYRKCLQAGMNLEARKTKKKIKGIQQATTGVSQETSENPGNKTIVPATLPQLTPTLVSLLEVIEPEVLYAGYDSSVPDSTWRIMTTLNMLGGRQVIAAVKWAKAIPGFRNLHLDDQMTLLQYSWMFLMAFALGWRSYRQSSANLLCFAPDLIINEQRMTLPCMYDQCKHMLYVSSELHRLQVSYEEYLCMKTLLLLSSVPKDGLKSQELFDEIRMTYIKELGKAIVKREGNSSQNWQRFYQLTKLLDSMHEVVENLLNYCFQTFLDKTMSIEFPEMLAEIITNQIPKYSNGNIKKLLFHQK
Chain of Pyruvate kinase (Leishmania mexicana) (Q27686 2-499 E452W): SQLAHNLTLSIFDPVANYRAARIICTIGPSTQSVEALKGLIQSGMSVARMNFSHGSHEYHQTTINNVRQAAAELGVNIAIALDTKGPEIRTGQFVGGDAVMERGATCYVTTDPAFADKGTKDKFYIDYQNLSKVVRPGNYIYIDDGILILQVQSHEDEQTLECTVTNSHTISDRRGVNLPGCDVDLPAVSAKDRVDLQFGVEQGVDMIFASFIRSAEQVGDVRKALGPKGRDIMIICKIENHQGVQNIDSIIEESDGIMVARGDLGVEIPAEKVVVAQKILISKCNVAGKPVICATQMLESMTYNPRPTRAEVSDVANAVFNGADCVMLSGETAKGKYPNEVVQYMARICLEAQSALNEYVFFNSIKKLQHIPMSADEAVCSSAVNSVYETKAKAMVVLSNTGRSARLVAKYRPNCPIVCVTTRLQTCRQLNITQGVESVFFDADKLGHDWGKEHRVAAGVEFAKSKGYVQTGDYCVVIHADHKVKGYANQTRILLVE
Chain of Guanine nucleotide-binding protein G(i) subunit alpha-1 (Homo sapiens) (P63096 whole entry, looked up): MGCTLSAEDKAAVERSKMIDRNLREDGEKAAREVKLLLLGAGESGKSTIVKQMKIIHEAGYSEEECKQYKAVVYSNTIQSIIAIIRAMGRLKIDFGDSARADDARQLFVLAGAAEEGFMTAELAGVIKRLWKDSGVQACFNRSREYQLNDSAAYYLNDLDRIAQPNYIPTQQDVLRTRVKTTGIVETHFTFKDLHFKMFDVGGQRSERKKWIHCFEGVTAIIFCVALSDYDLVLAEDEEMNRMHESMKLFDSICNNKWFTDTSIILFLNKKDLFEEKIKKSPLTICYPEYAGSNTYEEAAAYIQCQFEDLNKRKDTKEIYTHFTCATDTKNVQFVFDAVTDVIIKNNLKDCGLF
Chain of Muscarinic acetylcholine receptor M1 (Rattus norvegicus) (P08482 whole entry, looked up): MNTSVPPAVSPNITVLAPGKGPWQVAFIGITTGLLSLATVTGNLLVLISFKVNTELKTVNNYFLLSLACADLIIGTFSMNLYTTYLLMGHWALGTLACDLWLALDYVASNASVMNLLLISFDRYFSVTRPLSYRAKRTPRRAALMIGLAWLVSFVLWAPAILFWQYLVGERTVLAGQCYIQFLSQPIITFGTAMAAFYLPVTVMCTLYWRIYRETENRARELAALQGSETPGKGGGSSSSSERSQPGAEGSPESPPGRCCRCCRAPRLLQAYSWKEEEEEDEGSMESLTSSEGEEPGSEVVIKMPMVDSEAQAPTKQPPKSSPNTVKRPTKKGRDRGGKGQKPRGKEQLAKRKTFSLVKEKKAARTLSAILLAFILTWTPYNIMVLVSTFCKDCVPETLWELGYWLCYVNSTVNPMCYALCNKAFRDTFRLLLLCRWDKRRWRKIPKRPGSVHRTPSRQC
Chain of Cytochrome P450 3A4 (Homo sapiens) (P08684 whole entry, looked up): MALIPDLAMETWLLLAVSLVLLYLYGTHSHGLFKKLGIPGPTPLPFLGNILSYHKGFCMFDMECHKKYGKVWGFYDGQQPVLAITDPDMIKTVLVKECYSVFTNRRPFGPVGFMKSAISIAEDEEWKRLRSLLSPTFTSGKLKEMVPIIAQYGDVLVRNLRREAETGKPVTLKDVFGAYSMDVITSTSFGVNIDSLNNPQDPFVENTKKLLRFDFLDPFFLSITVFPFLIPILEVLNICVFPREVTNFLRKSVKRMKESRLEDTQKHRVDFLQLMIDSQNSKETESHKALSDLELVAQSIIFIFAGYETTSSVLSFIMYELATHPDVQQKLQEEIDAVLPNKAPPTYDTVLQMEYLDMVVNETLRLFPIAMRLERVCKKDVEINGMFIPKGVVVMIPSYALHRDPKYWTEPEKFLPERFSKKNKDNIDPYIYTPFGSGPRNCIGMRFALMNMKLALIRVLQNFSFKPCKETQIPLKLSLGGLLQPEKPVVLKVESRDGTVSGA

O=C(O)c1cc(Cl)cc(Cc2cc(Cl)cc(C(=O)O)c2O)c1O
inactive: activity change, negative = inhibition [1] 10.2% [at 7.69 µM] | activity change, negative = inhibition [2] 10.6% [at 7.69 µM] | activity, negative = inhibition [3] -2.39% [at 7.69 µM] | Potency [4] > 46 µM | Potency [5] > 9.22 µM | activity change, negative = inhibition [6] 4.28% [at 11.4 µM] | Potency [7]

CN1C[C@@H](C(=O)N[C@]2(C)O[C@]3(O)[C@H]4CCCN4C(=O)[C@H](Cc4ccccc4)N3C2=O)C[C@H]2c3cccc4[nH]cc(c34)C[C@@H]21
inactive: activity change, negative = inhibition [1] -19.9% [at 38 µM] | activity change, negative = inhibition [2] -15.6% [at 38 µM] | activity, negative = inhibition [3] -18.4% [at 38 µM] | Potency [4] > 46 µM | Potency [5] > 46 µM | Potency [6] | outcome [8] | Potency [9] | Potency [10] | outcome [11] | outcome [12] | outcome [13]

O=C(C[N+]12CN3CN(CN(C3)C1)C2)c1ccc(-c2ccccc2)cc1
inactive: activity change, negative = inhibition [1] 8.23% [at 7.69 µM] | activity change, negative = inhibition [2] -2.51% [at 7.69 µM] | activity, negative = inhibition [3] 0.439% [at 7.69 µM] | Potency [4] > 46 µM | Potency [5] > 9.22 µM | activity change, negative = inhibition [6] -2.86% [at 11.4 µM] | Potency [7] | activity change, positive = activation [14] -51.5% [at 11.4 µM]

COc1ccc(-n2c(=O)c(CCc3ccccc3)nc3cnc(N4CCNCC4)nc32)cc1
inactive: activity change, negative = inhibition [1] 4.61% [at 7.69 µM] | activity change, negative = inhibition [2] 7.43% [at 7.69 µM] | activity, negative = inhibition [3] 0.474% [at 7.69 µM] | Potency [4] > 9.22 µM | Potency [5] > 46 µM | Potency [6] | Potency [7]

CCCCCC[C@@H]([C@H](C)O)n1cnc2c(N)ncnc21
inactive: activity change, negative = inhibition [1] -20.5% [at 38 µM] | activity change, negative = inhibition [2] -4.53% [at 38 µM] | activity, negative = inhibition [3] 25.6% [at 38 µM] | Potency [4] > 46 µM | Potency [5] > 46 µM | Potency [6] | Potency [7] | outcome [8] | Potency [9] | Potency [15] | Potency [16] | Potency [10] | outcome [11] | outcome [12] | outcome [13]

NCCC[C@@](N)(C(=O)O)C(F)F
inactive: activity change, negative = inhibition [1] 6.84% [at 38 µM] | activity change, negative = inhibition [2] -7.76% [at 38 µM] | activity, negative = inhibition [3] 2.8% [at 38 µM] | Potency [4] > 46 µM | Potency [5] > 46 µM | Potency [6] | Potency [7] | outcome [8] | Potency [9] | Potency [16] | Potency [10] | outcome [11] | outcome [12] | outcome [13]
